CF NFkB block = inhibitors of cystic fibrosis induced NF-kB; 0.86% of 360,000 active; KKLEB NF-kB-GFP reporter, PAF-induced, GFP fluorescence overnight; AID 588850; inhibition, % at 5 µM;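 active = at least 50% inhibition at 5 µM, scaled per plate between neutral and stimulator controls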;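 note: PAF is a Pseudomonas aeruginosa culture filtrate used as stimulus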
HSP90 refold inh = blocks HSP90-mediated luciferase refolding in reticulocyte lysate. Rabbit reticulocyte lysate, luciferase refolding luminescence, 3 h. inhibition, % at 5.6 µM. 0.91% of 290,000 active. AID 1789;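 active = inhibition above the screen-wide mean plus 3 SD, computed separately per campaign, cut at about 16% in these data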;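 note: inhibitors lower the luminescence because luciferase stays unfolded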
Mdm2 MdmX PPI = human Mdm2/MdmX binding inhibition. inhibition, % at 8 µM. SaOS-2 split-luciferase Mdm2/MdmX complementation, luminescence. O15151+Q00987. 3% of 330,000 active;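 active = inhibition of at least 50% at 8 µM in the primary screen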
Peg3 promoter = Peg3 promoter activity inhibition; HeLa PEG-Prom luciferase reporter, luminescence, overnight; inhibition, % at 20 µM; 1.7% of 360,000 active; AID 588405;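 active = inhibition of at least 50% at 20 µM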
LGR2 inh = Drosophila LGR2 receptor signaling inhibition; AID 720647; 0.35% of 380,000 active; inhibition, % at 9.99 µM; HEK293 LGR2, CRE-luciferase, bursicon-stimulated, 4 h;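 active = drop in luminescence signal, shown as inhibition above about 50% in the replicate tests, limit read from the data, passing the limit was not always enough; inconclusive = probably only some replicates passing the limit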;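 note: agonist challenge used bursicon conditioned medium at about half maximal strength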
KKLEB cytotox = counter-screen for CF NF-kB inhibitors: cytotoxicity; KKLEB CF airway cells viability, ATPlite luminescence, overnight; active compounds read low; cells stimulated with P. aeruginosa culture filtrate; activity change (cytotoxicity), % at 5 µM; 0.36% of 360,000 active; AID 602141;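 active = corrected activity change at or below -50% at 5 µM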
A number is an active result; . = inactive; ? = inconclusive; / = no result given. In the library only some 3.6% were active in any assay of this set; here they are far more common.

SMILES | CF NFkB block | HSP90 refold inh | Mdm2 MdmX PPI | Peg3 promoter | LGR2 inh | KKLEB cytotox
CCOC1=C2[C@H](c3ccccc3)N(S(=O)(=O)c3ccc(C)cc3)C(C(C)(C)C)[C@H]2C(C#N)(C#N)C(C#N)(C#N)C1 (some centres not stated) | 67.4 | / | / | 77.9 | . | .
O=C(c1ccccc1)N1CC(=O)N2[C@H](CO)[C@@H](c3ccc(C#CCC4CCCC4)cc3)[C@@H]2C1 | / | / | / | / | . | /
C[C@@H]1CCCCO[C@@H](CN(C)Cc2ccc(C(F)(F)F)cc2)[C@@H](C)CN([C@@H](C)CO)C(=O)c2cc(NS(=O)(=O)c3cn(C)cn3)ccc2O1 | / | / | / | / | . | /
CCOc1ccc(-c2nc(CSCC(=O)N3CCN(c4cccc(OC)c4)CC3)c(C)o2)cc1 | . | 24 | . | . | . | .
COc1cc(C=CC(=O)c2cc(OC)c(OC)c(OC)c2)cc(OC)c1OC | . | / | / | 71.4 | 56.7 | .
CN1CCN(CC(O)COc2ccc(C34CC5CC(CC(C5)C3)C4)cc2)CC1 (configuration not stated) | . | . | / | 105 | . | .
CC(=O)c1c(C)[nH]c(C(=O)Nc2ccccc2N2CCOCC2)c1C | . | . | . | . | . | .
O=C(C[C@H]1C=C[C@H](NS(=O)(=O)c2cccc(F)c2)[C@@H](CO)O1)NCc1ccc2c(c1)OCO2 | / | / | / | / | . | /
Cc1ccc(CCNC(=O)c2nnc(CS(=O)(=O)c3ccccc3)o2)cc1 | . | . | . | 62.4 | . | .
C[C@@H]1CN([C@@H](C)CO)C(=O)c2cccc(NS(=O)(=O)c3cccs3)c2O[C@H]1CN(C)S(=O)(=O)c1ccccc1 | / | / | / | / | . | /
O=C1OCC2=C1C(c1ccc(F)cc1)c1cc3c(cc1N2)OCCO3 (configuration not stated) | 63.3 | . | / | . | . | .
CCN(CC)C(=O)c1cc(S(=O)(=O)N2CCCCC2)c[nH]1 | . | . | . | . | . | .
CCOC(=O)C1CCN(C(=O)C2(NC(=O)NC3CCCCC3)CCCCC2)CC1 | . | . | . | 64 | . | .
Oc1ccc(-c2n[nH]c(=S)n2-c2ccc3c(c2)OCCO3)c(O)c1 | . | 16 | / | . | . | .
COc1ccc(S(=O)(=O)Nc2ccc3c(c2)C(=O)N([C@H](C)CO)C[C@@H](C)[C@@H](CN(C)C(=O)Nc2c(C)noc2C)OCCCC[C@@H](C)O3)cc1 | / | / | / | / | . | /
COc1ccccc1/C=C/C(=O)c1ccccc1 | . | . | / | . | . | .
Cc1cccc(NC(=O)c2onc3c2CCCC3)n1 | . | 28 | . | . | 77 | .
Cc1ccc(S(=O)(=O)N(C)C[C@@H]2Oc3ccc(NC(=O)Nc4ccccc4)cc3C(=O)N([C@H](C)CO)C[C@@H]2C)cc1 | / | / | / | / | . | /
CC(C)C[C@H]1CNC(=S)N1C[C@H]1CCCN1C[C@H](Cc1ccc(O)cc1)N1C[C@H](Cc2ccc(O)cc2)N(CCc2ccccc2)C1=S | . | / | / | 93.7 | . | .
O=C1CSC(c2ccc3c(c2)OCO3)N1c1ccc(Oc2ccccc2)cc1 (configuration not stated) | . | . | . | . | / | -97.0
O=C(c1cc2nc(-c3ccccc3)cc(-c3ccccc3)n2n1)N1CCN(C(=O)c2ccco2)CC1 | . | . | . | 50 | / | .
COCCNC(=O)C[C@@H]1C[C@H]2c3cc(NS(=O)(=O)c4ccccc4)ccc3O[C@H]2[C@H](CO)O1 | / | / | / | / | . | /
CCOC(=O)/C(C#N)=C/c1cccc(C)c1 | . | . | / | 73 | . | .
CCC(=O)N[C@H]1CC[C@@H](CCNC(=O)Nc2ccc(F)cc2)O[C@H]1CO | / | / | / | / | . | /
COc1ccc(C)c2sc(N(CCN(C)C)C(=O)c3cccc(N4C(=O)CCC4=O)c3)nc12 | . | / | . | . | . | .
SMILES | CF NFkB block | HSP90 refold inh | Mdm2 MdmX PPI | Peg3 promoter | LGR2 inh | KKLEB cytotox
COCCCNc1ccn2nc(-c3ccccc3)cc2n1 | . | / | / | . | 72 | .
COc1ccc(NC(=O)Nc2ccc3c(c2)[C@@H]2C[C@H](CC(=O)NCc4ccc5c(c4)OCO5)O[C@@H](CO)[C@@H]2O3)cc1 | / | / | / | / | . | /
CCC(=O)Nc1nc2ccccc2n1CCN1CCOCC1 | . | . | . | . | . | .
C/C=C(\C)C(=O)OC1[C@H](OC(C)=O)C2(CO)C(CC1(C)C)C1=CCC3C4(C)CCC(O[C@@H]5O[C@H](C(=O)O)[C@@H](O[C@@H]6O[C@H](CO)[C@@H](O)[C@H](O)[C@H]6O)[C@H](O)[C@H]5O[C@H]5O[C@H](CO)[C@@H](O)[C@H](O)[C@H]5O)[C@](C)(CO)C4CCC3(C)[C@]1(C)C[C@H]2O (some centres not stated) | 91 | / | / | 105 | / | -89
CCOC(=O)Cc1csc(NC(=O)c2ccc(Br)s2)n1 | / | 16.4 | . | / | / | /
CC(C)OC(=O)N(C)C[C@@H]1OCc2ccccc2-c2ccccc2C(=O)N([C@@H](C)CO)C[C@H]1C | / | / | / | / | . | /
COCC(=O)N1[C@@H]2CN(C(=O)Nc3ccccc3Cl)c3ccccc3[C@@H]2[C@@H]1CO | / | / | / | / | . | /
COc1cc(/C=N/NC(=O)C(=O)/C=C2\NC3(CCCC3)Cc3ccccc32)ccc1O | . | . | . | . | . | .
COc1ccc(CN(C)C[C@H]2Oc3ccc(NS(=O)(=O)c4cn(C)cn4)cc3CC(=O)N([C@@H](C)CO)C[C@@H]2C)cc1 | / | / | / | / | . | /
COc1ccc(S(=O)(=O)N(C)C[C@@H]2Oc3ccc(NS(=O)(=O)c4ccccc4)cc3C(=O)N([C@@H](C)CO)C[C@@H]2C)cc1 | / | / | / | / | . | /
CC(C)C[C@@H](CN1CCC[C@@H]1CN1C(=S)NC[C@@H]1Cc1ccc(O)cc1)N1C[C@H](Cc2ccc(O)cc2)N(CCc2ccccc2)C1=S | . | / | / | 77.7 | . | .
CCN(CC)c1ccc(NC(=O)CSc2nc3ccccc3c(=O)n2-c2cc(S(=O)(=O)N(C)C)ccc2C)cc1 | . | 16 | . | . | . | .
O=C(/C=C/c1ccncc1)c1ccc(NC(=O)c2ccccc2F)cc1 | 72 | . | / | 103 | / | .
O=[N+]([O-])/C=C/c1cn(Cc2ccccc2)c2ccccc12 | . | . | . | 55 | / | .
CC(C)(C)c1ccc(C(=O)c2c[nH]c(C(=O)NCc3cccnc3)c2)cc1 | . | . | . | . | / | .
COc1ccccc1-c1ccc(OCCCN2CCC(C(O)(c3ccccc3)c3ccccc3)CC2)cc1 | / | / | / | / | 62 | /
Cc1cc(C)c2c(c1)/C(=N/Nc1ccc(S(N)(=O)=O)cc1[N+](=O)[O-])CCC2 | . | . | . | 61.2 | . | .
CCOc1ccc(NC(=S)Nc2ccc(C)c([N+](=O)[O-])c2)cc1 | . | 17 | . | . | / | .
COc1ccc(NC(=O)c2ccc(NC3CC(=O)N(c4ccc(C)cc4C)C3=O)cc2)cc1 (configuration not stated) | . | . | . | . | . | -56
O=C(C[C@@H]1C=C[C@@H](NS(=O)(=O)c2ccccc2)[C@@H](CO)O1)N1CCC(Cc2ccccc2)CC1 | / | / | / | / | . | /
COc1cc(C(C[N+](=O)[O-])c2c(C)cc3ccccn23)ccc1O (configuration not stated) | . | . | . | . | . | .

Screening data (PubChem BioAssay)
